Source: the supplement of paper PMC6897291

Experiments:
[1] = system: U-2932; test: growth inhibition by drug alone (1 - RLU/untreated control) (fraction); higher = stronger inhibition; settings: 177Lu-lilotomab satetraxetan 0 ug/ml
Summary of the method: (§1)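 RIVA or U-2932 cells, untreated or pretreated 18 h with a radiolabelled anti-CD37 antibody conjugate (~600 MBq/mg; 0.5 µg/ml RIVA, 1 µg/ml U-2932), were washed and seeded at 3,000 cells/well on plates pre-printed with the Selleck Cambridge Cancer Compound library. Doses were 10/100 nM (RIVA) or 10/1,000 nM (U-2932). RealTime-Glo luminescence was read daily from day 3 after 1 h at 37°C. Growth inhibition is 1 − RLU/mean of 48 untreated no-drug wells per plate.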

[2] = system: U-2932; test: growth inhibition by drug plus 177Lu-lilotomab satetraxetan (1 - RLU/untreated control) (fraction); higher = stronger inhibition; settings: 177Lu-lilotomab satetraxetan 1 ug/ml
Summary of the method: as §1

[3] = system: RIVA; test: as above; settings: 177Lu-lilotomab satetraxetan 0.5 ug/ml
Summary of the method: as §1

[4] = system: RIVA; test: growth inhibition by drug alone (1 - RLU/untreated control) (fraction); higher = stronger inhibition; settings: 177Lu-lilotomab satetraxetan 0 ug/ml
Summary of the method: as §1

Row | Structure (SMILES) | growth inhibition by drug alone ([1]; 10 nM, time (day): 3) | growth inhibition by drug alone ([1]; 10 nM, time (day): 4) | growth inhibition by drug alone ([1]; 10 nM, time (day): 5) | growth inhibition by drug alone ([1]; 10 nM, time (day): 6) | growth inhibition by drug alone ([1]; 1000 nM, time (day): 3) | growth inhibition by drug alone ([1]; 1000 nM, time (day): 4) | growth inhibition by drug alone ([1]; 1000 nM, time (day): 5) | growth inhibition by drug alone ([1]; 1000 nM, time (day): 6) | growth inhibition by drug plus 177Lu-lilotomab satetraxetan ([2]; 10 nM, time (day): 3) | growth inhibition by drug plus 177Lu-lilotomab satetraxetan ([2]; 10 nM, time (day): 4) | growth inhibition by drug plus 177Lu-lilotomab satetraxetan ([2]; 10 nM, time (day): 5) | growth inhibition by drug plus 177Lu-lilotomab satetraxetan ([2]; 10 nM, time (day): 6) | growth inhibition by drug plus 177Lu-lilotomab satetraxetan ([2]; 1000 nM, time (day): 3) | growth inhibition by drug plus 177Lu-lilotomab satetraxetan ([2]; 1000 nM, time (day): 4) | growth inhibition by drug plus 177Lu-lilotomab satetraxetan ([2]; 1000 nM, time (day): 5) | growth inhibition by drug plus 177Lu-lilotomab satetraxetan ([2]; 1000 nM, time (day): 6) | growth inhibition by drug plus 177Lu-lilotomab satetraxetan ([3]; 10 nM, time (day): 3) | growth inhibition by drug plus 177Lu-lilotomab satetraxetan ([3]; 10 nM, time (day): 4) | growth inhibition by drug plus 177Lu-lilotomab satetraxetan ([3]; 10 nM, time (day): 5) | growth inhibition by drug plus 177Lu-lilotomab satetraxetan ([3]; 10 nM, time (day): 6) | growth inhibition by drug plus 177Lu-lilotomab satetraxetan ([3]; 100 nM, time (day): 3) | growth inhibition by drug plus 177Lu-lilotomab satetraxetan ([3]; 100 nM, time (day): 4) | growth inhibition by drug plus 177Lu-lilotomab satetraxetan ([3]; 100 nM, time (day): 5) | growth inhibition by drug plus 177Lu-lilotomab satetraxetan ([3]; 100 nM, time (day): 6) | growth inhibition by drug alone ([4]; 10 nM, time (day): 3) | growth inhibition by drug alone ([4]; 10 nM, time (day): 4) | growth inhibition by drug alone ([4]; 10 nM, time (day): 5) | growth inhibition by drug alone ([4]; 10 nM, time (day): 6) | growth inhibition by drug alone ([4]; 100 nM, time (day): 3) | growth inhibition by drug alone ([4]; 100 nM, time (day): 4) | growth inhibition by drug alone ([4]; 100 nM, time (day): 5) | growth inhibition by drug alone ([4]; 100 nM, time (day): 6)
1 | Cc1ccc(C(=O)Nc2ccc(CN3CCN(C)CC3)c(C(F)(F)F)c2)cc1C#Cc1cnc2cccnn12 | -0.0855 | -0.101 | -0.212 | -0.304 | 0.619 | 0.711 | 0.699 | 0.718 | -0.1 | -0.0253 | 0.0155 | 0.0448 | 0.74 | 0.819 | 0.844 | 0.883 | 0.39 | 0.475 | 0.499 | 0.509 | 0.689 | 0.752 | 0.77 | 0.788 | – | – | – | – | – | – | – | –
2 | COc1cc2ncnc(Nc3ccc(F)c(Cl)c3)c2cc1OCCCN1CCOCC1 [Gefitinib (Iressa)] | 0.0523 | -0.0185 | -0.0608 | -0.248 | -0.147 | -0.0975 | -0.157 | -0.226 | -0.0292 | -0.0156 | -0.0275 | 0.0384 | -0.218 | -0.0647 | -0.0381 | 0.0874 | 0.402 | 0.522 | 0.546 | 0.553 | 0.408 | 0.485 | 0.503 | 0.494 | – | – | – | – | – | – | – | –
3 | Nc1nc(Cl)nc2c1ncn2[C@@H]1O[C@H](CO)[C@@H](O)[C@@H]1F [Clofarabine] | 0.0673 | 0.0292 | -0.0979 | -0.0594 | 0.929 | 0.958 | 0.972 | 0.979 | 0.00886 | 0.0897 | 0.102 | 0.0953 | 0.925 | 0.961 | 0.977 | 0.985 | 0.51 | 0.568 | 0.575 | 0.586 | 0.872 | 0.923 | 0.943 | 0.959 | -0.085 | -0.0539 | -0.15 | -0.383 | 0.384 | 0.685 | 0.781 | 0.827
4 | C#CCN(C)CC1=Cc2ccccc2Oc2ccccc21 | 0.0712 | 0.0296 | -0.0381 | -0.0948 | 0.056 | 0.0596 | 0.000991 | 0.0366 | 0.0301 | 0.075 | 0.128 | 0.198 | 0.0289 | 0.0839 | 0.129 | 0.233 | 0.602 | 0.618 | 0.628 | 0.62 | 0.573 | 0.617 | 0.634 | 0.63 | – | – | – | – | – | – | – | –
5 | CCn1c(-c2nonc2N)nc2cnc(Oc3cccc(NC(=O)c4ccc(OCCN5CCOCC5)cc4)c3)cc21 | -0.134 | -0.155 | -0.145 | -0.41 | 0.0463 | 0.0519 | 0.129 | 0.357 | -0.198 | -0.145 | -0.0619 | 0.0328 | 0.279 | 0.292 | 0.374 | 0.603 | 0.46 | 0.522 | 0.558 | 0.578 | 0.439 | 0.515 | 0.547 | 0.569 | – | – | – | – | – | – | – | –
